Screening data (PubChem BioAssay)
GAA inh – blocks human lysosomal alpha-glucosidase. AID 1466. purified human GAA, 4-MU-alpha-glucoside fluorescence. hit rate 0.005% among 200,000. Potency, µM (highest dose often 76.9 µM), for inactives: top-dose activity change, negative = inhibition, most hits filed as inhibitors;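 also: potency is read from the fitted curve at half-maximal effect; plate controls were uninhibited enzyme wells for no effect and no-enzyme background for full effect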
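Endpoint fluorogenic read: 20 min room-temperature reaction of 4 nM human alpha-glucosidase with 400 uM 4-methylumbelliferyl-alpha-D-pyranoside, pH 5.0, quenched with 1M NaOH/1M glycine pH 10. AC50 from Hill modeling.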
GLA inh pH 4.5 – blocks human alpha-galactosidase A at pH 4.5; P06280; purified enzyme, 4-MU-alpha-Gal fluorescence, pH 4.5; activity change, negative = inhibition, % at 105 µM; 230,000 tested, under 10 active; AID 1467;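 also: 0% = full activity with enzyme and -100% = basal without enzyme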
Target sequence (P06280 whole entry, looked up): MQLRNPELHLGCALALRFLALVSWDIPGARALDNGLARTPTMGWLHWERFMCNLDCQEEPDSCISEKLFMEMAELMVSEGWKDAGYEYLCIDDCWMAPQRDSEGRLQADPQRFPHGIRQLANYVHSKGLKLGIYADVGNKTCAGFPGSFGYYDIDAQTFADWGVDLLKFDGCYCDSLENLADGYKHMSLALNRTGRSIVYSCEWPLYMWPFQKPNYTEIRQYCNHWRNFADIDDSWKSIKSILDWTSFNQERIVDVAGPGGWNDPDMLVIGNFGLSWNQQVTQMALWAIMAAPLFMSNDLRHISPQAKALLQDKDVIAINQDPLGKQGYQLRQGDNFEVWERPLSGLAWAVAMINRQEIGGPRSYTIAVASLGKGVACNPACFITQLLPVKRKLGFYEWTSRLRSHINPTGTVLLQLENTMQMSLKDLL
GLA spleen mod – inhibits or activates alpha-galactosidase in human spleen homogenate. P06280. human spleen homogenate, 4MU-alpha-Gal fluorescence, 40 min. Potency, µM (doses to about 80 µM), without a hit: top-dose activity change, negative = inhibition, usual class: inhibitors. hit rate 0.008% among 240,000;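 also: potency is read from the fitted curve at half-maximal effect; 0% = enzyme with vehicle and -100% = no enzyme basal signal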
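Human spleen homogenate (1 ug) was the enzyme source, with 4-methylumbelliferyl-alpha-D-galactopyranoside (1 mM final) in pH 5.0 citrate buffer with 0.01% Tween-20. Compounds were titrated; after 40 min at 37C, NaOH/glycine stop, 4-MU fluorescence read; AC50 from Hill fits.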
GAA glycogen – inhibitors or activators of human alpha-glucosidase glycogen cleavage; hit rate 0.38% among 300,000; recombinant GAA, glycogen substrate, Amplex Red glucose oxidase fluorescence; Potency, µM (doses to about 76.4 µM), inactives show at the top dose activity change, negative = inhibition, actives largely listed as inhibitors; P10253;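 also: potency is read from the fitted curve at half-maximal effect; 0% = full enzyme reaction and -100% = no-enzyme basal signal; the screen sought inhibitors and activators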
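Natural-substrate format: glycogen cleavage by 4 nM human enzyme, glucose read by Amplex Red coupling (Ex 573, Em 610 nm). Normalized to enzyme and no-enzyme controls.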
GAA spleen mod – lysosomal alpha-glucosidase (human) modulation; hit rate 0.006% among 240,000; P10253; human spleen homogenate, 4-MU-alpha-glucoside fluorescence; Potency, µM (top dose mostly 79.9 µM), for the others: top-dose activity change, negative = inhibition, hits mostly inhibitors;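 also: potency is read from the fitted curve at half-maximal effect; 0% = enzyme with vehicle and -100% = no enzyme basal signal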
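AC50 values come from Hill-equation fits of concentration-response data, normalized to no-enzyme and full-activity controls. Enzyme source: 1 ug human spleen homogenate; 1 mM fluorogenic 4-MU glucoside, pH 5.0 citrate buffer, 37 C, 40 min.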
N370S GC mod – inhibits or activates N370S mutant glucocerebrosidase. P04062. N370S GC spleen homogenate, 4MU-glucoside fluorescence. Potency, µM (titrated, usually from 59.4 µM), inactives show top-dose activity change, negative = inhibition, most hits filed as inhibitors. hit rate 0.092% among 330,000. AID 2101;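 also: potency is read from the fitted curve at half-maximal effect; 0% = full enzyme activity and -100% = no enzyme basal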
* hit, by the source's call; ? = inconclusive; nt = not tested or not shown; [ ] = remark or other dose. Compounds with a hit are over-represented: about 0.41% of the library has one in this group of screens. Calls follow the shape of the dose curve; as a rule, active = well fitted curve in the direction sought with a large enough effect; inconclusive = small, poorly fitted or top-dose-only effect, or another doubt; inactive = no such curve, though single readings can be large; an effect the other way counts as inactive or inconclusive.

SMILES	GAA inh	GLA inh pH 4.5	GLA spleen mod	GAA glycogen	GAA spleen mod	N370S GC mod
Cc1cc(C)c(S(=O)(=O)/N=C2\C=CC(=O)C(Cl)=C2)c(C)c1	?	0	-3%	12µM*	-2%	-1%
Cc1c(C)n(Cc2ccccc2)c2ccc(C(=O)NCCN3CCOCC3)cc12	nt	nt	nt	8%[76.3 µM]	nt	?
Cc1cc(=O)n(-c2ccc(O)cc2)[nH]1	3%	0	4%	14µM*	-5%	-2%
Cc1cc(Nc2c(C)n(C)n(-c3ccccc3)c2=O)n2c(nc3ccccc32)c1C#N	-9%	-13	1%	14µM*	-1%	-12%
NS(=O)(=O)c1ccc(NNC(=O)c2ccccc2C(=O)O)cc1	nt	-1	-1%	?	-12%	2%
COc1ccc(/C=N/Nc2nonc2N)cc1OC	0%	8	7%	16µM*	3%	24%
Nc1nonc1N/N=C/c1c(O)ccc2ccccc12	?	-8	6%	9.9µM*	-2%	-4%
O=C1c2ccccc2CCC1CNCCc1ccc(O)cc1 (configuration not stated)	nt	nt	-15%	nt	1%	1%
Cn1c(=O)c2sccc2n2c(CCCC(=O)Nc3ccc(F)c(F)c3)nnc12	nt	nt	nt	2µM*	nt	nt
CC1(C)CN(c2ccccc2)N(C(=O)c2ccc(F)cc2)C1=O	-1%	3	-3%	-10%	6%	1%
COc1cc(/C=C/c2nc3ccccc3s2)cc(OC)c1O	-10%	-13	-6%	18µM*	-11%	-10%
COc1ccc(-c2cc(-c3ccccc3)nc3c2COc2ccccc2-3)cc1	nt	nt	nt	-1%[76.3 µM]	nt	nt
CC(C)(C)NC(=O)C(c1ccncc1)N(Cc1cccs1)C(=O)Cn1nnc(-c2cccs2)n1 (configuration not stated)	-7%	-2	1%	28µM*	-4%	3%
COc1ccc(OC)c(N=C2C(=O)Nc3ccccc32)c1	?	0	3%	31µM*	-2%	-1%
COc1ccc(/C=N/Nc2ccccn2)cc1OC	nt	-4	-7%	?	-6%	18%
CN1/C(=N\O)c2cccc3cccc1c23	3%	3	7%	35µM*	5%	-2%
COc1ccc(-n2c(=O)c3c4c(sc3n(Cc3cccc(F)c3)c2=O)CN(C(C)=O)CC4)c(OC)c1	7%	-2	4%	-1%	7%	-19%
Cc1sc2nc(CN3CCN(c4ccc(O)cc4)CC3)[nH]c(=O)c2c1C	nt	11	-4%	16µM*	3%	0%
Cc1ccn2c(NC3CCCC3)c(-c3ccncc3)nc2c1	-10%	3[21.1 µM]	6%	28µM*	3%	-3%
COC(=O)C(NC(C)=O)(Nc1sc2c(c1C(N)=O)CCCC2)C(F)(F)F (configuration not stated)	1%	-4	5%	20µM*	-4%	6%
O=C1C=CC2=C3c4cc(O)c(O)cc4C[C@@]3(O)COC2=C1	nt	2	3%	nt	5%	-8%
O=C1Cc2cc(S(=O)(=O)N3CCN(c4ccccc4)CC3)ccc2N1	nt	nt	nt	2.6µM*	nt	-7%
OCC1OC(C#Cc2ccccc2)C=CC1OCc1ccccc1 (configuration not stated)	nt	nt	4%[17.5 µM]	nt	-5%[17.4 µM]	-6%[12.8 µM]
Cc1ccc(NNC(=O)c2cc(C(C)(C)C)nn2Cc2ccccc2)cc1	-6%[15.4 µM]	-6	2%	11µM*	3%	8%
COC(=O)Nc1ccc(S(=O)(=O)Nc2ccc(O)cc2)cc1	-1%	6	-1%	32µM*	-1%	-3%
SMILES	GAA inh	GLA inh pH 4.5	GLA spleen mod	GAA glycogen	GAA spleen mod	N370S GC mod
CCCC[C@H](NC(C)=O)C(=O)N[C@H]1CC(=O)NCCCC[C@@H](C(N)=O)NC(=O)[C@H](Cc2c[nH]c3ccccc23)NC(=O)[C@H](CCCN=C(N)N)NC(=O)[C@@H](Cc2ccccc2)NC(=O)[C@H](Cc2cnc[nH]2)NC1=O	nt	nt	13%	nt	3%	-1%
COc1ccc(C2C(CC(=O)O)=C(O)C(=O)N2c2ccccc2)cc1 (configuration not stated)	8%	-18	18%	14µM*	-1%	-13%
COc1ccccc1N1CCN(/N=C/c2cccc(O)c2)CC1	-10%	-14	-2%	9.9µM*	2%	1%
CC(C)=CCc1c(O)ccc2c1OC(c1ccc(O)c(O)c1)CC2=O (configuration not stated)	nt	3	-4%	?	1%	-19%
Oc1ccc(Nc2nc3ccccc3nc2Nc2ccc(O)cc2)cc1	-1%	-3	-7%	20µM*	-2%	4.5µM*
Cn1c(-c2cccc([N+](=O)[O-])c2)cnc1NCc1cccc([N+](=O)[O-])c1	-6%	9	1%	22µM*	-4%	-13%
CS(=O)(=O)Nc1c(O)ccc2c1CCCC2C1=NCCN1 (configuration not stated)	nt	nt	-10%	nt	3%	-1%
COc1cc(C2C(C#N)=C(N)Oc3n[nH]c(-c4cccs4)c32)cc(OC)c1O (configuration not stated)	nt	-1	8%	18µM*	8%	-2%
C=C1c2ccccc2O[C@H](C(=O)OCC)C1OC (mixture of isomers)	nt	-6	3%[119 µM]	nt	-2%[119 µM]	10%[89.1 µM]
COc1ccccc1CNc1cc(-c2c(C)noc2C)ncn1	nt	nt	3%	nt	6%	0%
O=C1CCCC2=C1C(c1ccc(O)c(O)c1)Nc1ccc3ncccc3c12 (configuration not stated)	-2%	-5	6%	2.8µM*	-2%	6%
CCOC(=O)C(=O)c1c(-c2ccc(C)cc2)nc2ccccn12	-5%	-5	2%	-10%	-5%	3%
Cc1c(C(=O)Nc2cccc(C#N)c2)sc2nc3n(c(=O)c12)CCCCC3	nt	nt	nt	-5%[76.3 µM]	nt	nt
COC(=O)C1=C(C)NC(C)=C(C(=O)NCCCN2CCC(c3ccccc3)(c3ccccc3)CC2)C1c1ccc([N+](=O)[O-])cc1 (configuration not stated)	nt	nt	3%	nt	2%	-6%
N[C@@H](C(=O)O)[C@@H](CC(=O)O)c1ccc(Cl)cc1	nt	nt	4%	nt	-13%	-10%
O=C(Cl)c1cccc([N+](=O)[O-])c1	nt	nt	5%	nt	12%	-5%
COc1cc(/C=N/NC(=O)NC2CCCCC2)ccc1O	nt	-10	-3%	25µM*	2%	?
COc1ccc(NCc2nnc(SCC(=O)c3ccc(OC)cc3)n2C)cc1	7%	2	-4%	12µM*	-1%	-23%
CC1(OC(=O)c2cnc3ccccc3n2)C(=O)C=C2C=C(c3ccsc3)OC=C2C1=O (configuration not stated)	nt	-2	11%	nt	1%	10%
c1ccc(CNc2nc(-c3ccccc3)nc3ccccc23)cc1	nt	nt	nt	-12%[76.3 µM]	nt	?
COc1cc(C2C(C#N)=C(C)NC3=C2C(=O)CC(C)(C)C3)cc(OC)c1O (configuration not stated)	-8%	-4	3%	12µM*	-2%	-3%
N#Cc1ccc(-c2csc(NNC(=O)c3ccccc3)n2)cc1	-8%	-3	5%	28µM*	-3%	-2%
COc1ccc(S(=O)(=O)N2CCC(C(=O)Nc3ccc(Oc4ccccc4)cc3)CC2)cc1OC	nt	nt	nt	11µM*	nt	nt
OC(COC(c1ccccc1)c1ccccc1)CN1CCc2ccccc2C1 (configuration not stated)	-9%	-3	-3%	-6%	-1%	-23%
Cc1cc(=O)oc2c(CN(C)Cc3ccccc3)c(O)ccc12	?	?	?	-4%	?	?
